The source of these data is ChEMBL document CHEMBL1961873, “Compounds: GSK PKIS; Assays: Nanosyn kinase panel” (2012).

Experiment [1] has as its target T1, Serine/threonine-protein kinase Nek9 (Homo sapiens) (UniProt Q8TD19).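 Note: each value is a mean percent inhibition of NEK9.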
T1 sequence (whole entry): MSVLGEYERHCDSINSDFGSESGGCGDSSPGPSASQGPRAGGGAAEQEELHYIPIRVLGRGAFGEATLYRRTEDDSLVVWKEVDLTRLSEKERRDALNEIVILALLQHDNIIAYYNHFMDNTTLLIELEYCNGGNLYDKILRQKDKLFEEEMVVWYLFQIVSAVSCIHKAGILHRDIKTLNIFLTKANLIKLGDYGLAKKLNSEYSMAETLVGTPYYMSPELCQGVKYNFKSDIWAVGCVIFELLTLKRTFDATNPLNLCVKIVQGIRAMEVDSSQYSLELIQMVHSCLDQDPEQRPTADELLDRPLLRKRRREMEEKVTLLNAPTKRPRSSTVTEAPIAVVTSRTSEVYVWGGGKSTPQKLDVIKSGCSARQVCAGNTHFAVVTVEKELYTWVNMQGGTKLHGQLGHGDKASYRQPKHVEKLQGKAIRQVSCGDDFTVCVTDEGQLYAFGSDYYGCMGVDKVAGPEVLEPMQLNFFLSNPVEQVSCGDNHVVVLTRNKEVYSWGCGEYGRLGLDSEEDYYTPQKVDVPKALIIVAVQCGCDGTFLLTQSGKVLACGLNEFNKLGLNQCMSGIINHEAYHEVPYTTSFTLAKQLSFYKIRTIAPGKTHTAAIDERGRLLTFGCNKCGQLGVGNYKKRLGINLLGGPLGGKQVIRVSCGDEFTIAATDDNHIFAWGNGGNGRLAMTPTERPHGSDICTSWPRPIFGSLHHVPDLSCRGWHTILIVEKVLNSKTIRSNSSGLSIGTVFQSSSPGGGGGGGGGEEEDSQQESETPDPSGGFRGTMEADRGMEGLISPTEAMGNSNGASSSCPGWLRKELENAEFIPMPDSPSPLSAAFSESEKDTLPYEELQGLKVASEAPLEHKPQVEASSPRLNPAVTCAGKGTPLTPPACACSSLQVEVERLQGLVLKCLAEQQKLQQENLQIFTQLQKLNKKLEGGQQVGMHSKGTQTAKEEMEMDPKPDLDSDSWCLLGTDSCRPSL
To be noted: at 1 µM.

Experiment [2] addresses Serine/threonine-protein kinase PLK1 (Homo sapiens) (UniProt P53350). The note with it: at 0.1 µM.
Experiment [3] has the same target. To be noted: at 1 µM.
Experiment [4] concerns the target T2, Dual specificity protein kinase TTK (Homo sapiens) (UniProt P33981).
T2 sequence (whole entry): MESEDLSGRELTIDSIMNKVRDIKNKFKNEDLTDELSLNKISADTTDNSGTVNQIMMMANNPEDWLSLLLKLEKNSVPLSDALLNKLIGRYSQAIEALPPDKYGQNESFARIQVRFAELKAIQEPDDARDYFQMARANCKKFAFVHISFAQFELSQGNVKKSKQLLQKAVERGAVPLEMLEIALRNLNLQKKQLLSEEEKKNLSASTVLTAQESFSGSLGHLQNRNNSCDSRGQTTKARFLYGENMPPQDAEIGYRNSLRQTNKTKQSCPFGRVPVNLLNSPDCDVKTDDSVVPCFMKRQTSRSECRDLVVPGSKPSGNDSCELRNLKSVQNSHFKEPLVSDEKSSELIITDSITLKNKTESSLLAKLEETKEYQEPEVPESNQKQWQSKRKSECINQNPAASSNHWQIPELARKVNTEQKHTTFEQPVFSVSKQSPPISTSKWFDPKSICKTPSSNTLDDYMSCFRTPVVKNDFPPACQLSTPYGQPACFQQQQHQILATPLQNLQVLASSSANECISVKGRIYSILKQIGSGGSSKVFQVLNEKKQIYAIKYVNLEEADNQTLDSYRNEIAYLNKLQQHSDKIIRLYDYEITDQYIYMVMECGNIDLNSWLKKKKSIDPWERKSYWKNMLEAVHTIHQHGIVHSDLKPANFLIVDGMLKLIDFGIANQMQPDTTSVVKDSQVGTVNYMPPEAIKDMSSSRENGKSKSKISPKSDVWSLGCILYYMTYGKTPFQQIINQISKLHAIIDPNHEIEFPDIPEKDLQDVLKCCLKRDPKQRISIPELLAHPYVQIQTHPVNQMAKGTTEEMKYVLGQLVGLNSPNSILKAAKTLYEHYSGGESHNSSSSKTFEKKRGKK
The note with it: at 0.1 µM.

The subject of experiment [5] is T3, Receptor-type tyrosine-protein kinase FLT3 (Homo sapiens), P36888 [D835Y].
T3 sequence (whole entry): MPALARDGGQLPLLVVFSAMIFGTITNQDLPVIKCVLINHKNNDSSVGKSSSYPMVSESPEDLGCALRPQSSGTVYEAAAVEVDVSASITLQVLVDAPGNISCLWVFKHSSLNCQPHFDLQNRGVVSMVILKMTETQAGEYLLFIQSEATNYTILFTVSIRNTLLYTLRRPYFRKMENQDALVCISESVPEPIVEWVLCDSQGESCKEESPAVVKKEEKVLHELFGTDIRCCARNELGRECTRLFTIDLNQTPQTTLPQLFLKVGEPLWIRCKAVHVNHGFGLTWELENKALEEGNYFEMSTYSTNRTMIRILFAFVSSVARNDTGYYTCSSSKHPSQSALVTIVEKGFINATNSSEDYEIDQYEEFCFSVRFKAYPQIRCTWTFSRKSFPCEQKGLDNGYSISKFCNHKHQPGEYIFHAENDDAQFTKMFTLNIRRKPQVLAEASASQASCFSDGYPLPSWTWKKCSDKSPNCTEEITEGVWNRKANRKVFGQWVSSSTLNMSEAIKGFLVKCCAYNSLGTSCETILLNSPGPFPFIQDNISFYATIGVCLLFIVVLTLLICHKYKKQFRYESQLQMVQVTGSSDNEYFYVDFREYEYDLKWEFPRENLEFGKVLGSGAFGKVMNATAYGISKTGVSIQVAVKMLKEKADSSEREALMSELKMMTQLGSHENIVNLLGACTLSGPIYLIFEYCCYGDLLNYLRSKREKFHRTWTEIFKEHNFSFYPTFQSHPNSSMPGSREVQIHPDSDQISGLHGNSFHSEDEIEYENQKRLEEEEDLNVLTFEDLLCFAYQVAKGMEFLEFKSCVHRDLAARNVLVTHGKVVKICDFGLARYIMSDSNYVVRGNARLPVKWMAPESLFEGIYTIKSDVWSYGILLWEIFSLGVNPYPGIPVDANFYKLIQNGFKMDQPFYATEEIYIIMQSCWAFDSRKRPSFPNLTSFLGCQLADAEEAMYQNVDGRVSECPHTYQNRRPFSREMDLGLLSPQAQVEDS
To be noted: at 1 µM.

Experiment [6] deals with Vascular endothelial growth factor receptor 3 (Homo sapiens) (UniProt P35916). The note with it: at 0.1 µM.
The target is the same in experiment [7]. To be noted: at 1 µM.
Experiment [8] concerns the target Macrophage colony-stimulating factor 1 receptor (Homo sapiens) (UniProt P07333). The note with it: at 0.1 µM.
Experiment [9] has the same target. The note with it: at 1 µM.
Experiment [10] deals with Tyrosine-protein kinase Fyn (Homo sapiens) (UniProt P06241). The note with it: at 0.1 µM.
Experiment [11] shares this target. To be noted: at 1 µM.
The target of experiment [12] is Tyrosine-protein kinase HCK (Homo sapiens) (UniProt P08631). The note with it: at 0.1 µM.
The target is the same in experiment [13]. To be noted: at 1 µM.
In experiment [14] the target is Insulin-like growth factor 1 receptor (Homo sapiens) (UniProt P08069). The note with it: at 0.1 µM.
Experiment [15] has the same target. The note with it: at 1 µM.
Experiment [16] has as its target Insulin receptor (Homo sapiens) (UniProt P06213). To be noted: at 0.1 µM.
The target is the same in experiment [17]. To be noted: at 1 µM.
For experiment [18], the target named is Insulin receptor-related protein (Homo sapiens) (UniProt P14616). To be noted: at 0.1 µM.
Experiment [19] shares this target. The note with it: at 1 µM.
Experiment [20] deals with T4, Tyrosine-protein kinase ITK/TSK (Homo sapiens) (UniProt Q08881).
T4 sequence (whole entry): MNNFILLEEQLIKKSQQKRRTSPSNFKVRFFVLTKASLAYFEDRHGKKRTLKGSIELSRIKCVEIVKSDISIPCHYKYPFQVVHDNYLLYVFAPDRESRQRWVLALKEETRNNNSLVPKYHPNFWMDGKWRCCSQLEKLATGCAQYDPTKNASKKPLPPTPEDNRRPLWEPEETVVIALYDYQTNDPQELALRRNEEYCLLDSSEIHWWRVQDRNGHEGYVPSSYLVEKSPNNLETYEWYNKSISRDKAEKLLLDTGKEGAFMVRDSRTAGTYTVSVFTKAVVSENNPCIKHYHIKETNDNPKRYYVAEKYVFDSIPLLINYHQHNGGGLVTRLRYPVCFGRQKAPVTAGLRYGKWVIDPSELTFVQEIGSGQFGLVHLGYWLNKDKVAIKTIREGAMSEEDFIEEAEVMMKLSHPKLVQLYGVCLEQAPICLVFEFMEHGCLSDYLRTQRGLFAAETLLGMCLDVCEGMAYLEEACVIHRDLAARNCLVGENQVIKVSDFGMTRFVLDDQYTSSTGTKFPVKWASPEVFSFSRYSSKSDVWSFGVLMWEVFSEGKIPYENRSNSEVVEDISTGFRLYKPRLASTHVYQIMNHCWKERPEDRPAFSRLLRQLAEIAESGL
To be noted: at 0.1 µM.

Each structure is given as a SMILES string.

Sequence of Macrophage colony-stimulating factor 1 receptor (Homo sapiens) (P07333 whole entry): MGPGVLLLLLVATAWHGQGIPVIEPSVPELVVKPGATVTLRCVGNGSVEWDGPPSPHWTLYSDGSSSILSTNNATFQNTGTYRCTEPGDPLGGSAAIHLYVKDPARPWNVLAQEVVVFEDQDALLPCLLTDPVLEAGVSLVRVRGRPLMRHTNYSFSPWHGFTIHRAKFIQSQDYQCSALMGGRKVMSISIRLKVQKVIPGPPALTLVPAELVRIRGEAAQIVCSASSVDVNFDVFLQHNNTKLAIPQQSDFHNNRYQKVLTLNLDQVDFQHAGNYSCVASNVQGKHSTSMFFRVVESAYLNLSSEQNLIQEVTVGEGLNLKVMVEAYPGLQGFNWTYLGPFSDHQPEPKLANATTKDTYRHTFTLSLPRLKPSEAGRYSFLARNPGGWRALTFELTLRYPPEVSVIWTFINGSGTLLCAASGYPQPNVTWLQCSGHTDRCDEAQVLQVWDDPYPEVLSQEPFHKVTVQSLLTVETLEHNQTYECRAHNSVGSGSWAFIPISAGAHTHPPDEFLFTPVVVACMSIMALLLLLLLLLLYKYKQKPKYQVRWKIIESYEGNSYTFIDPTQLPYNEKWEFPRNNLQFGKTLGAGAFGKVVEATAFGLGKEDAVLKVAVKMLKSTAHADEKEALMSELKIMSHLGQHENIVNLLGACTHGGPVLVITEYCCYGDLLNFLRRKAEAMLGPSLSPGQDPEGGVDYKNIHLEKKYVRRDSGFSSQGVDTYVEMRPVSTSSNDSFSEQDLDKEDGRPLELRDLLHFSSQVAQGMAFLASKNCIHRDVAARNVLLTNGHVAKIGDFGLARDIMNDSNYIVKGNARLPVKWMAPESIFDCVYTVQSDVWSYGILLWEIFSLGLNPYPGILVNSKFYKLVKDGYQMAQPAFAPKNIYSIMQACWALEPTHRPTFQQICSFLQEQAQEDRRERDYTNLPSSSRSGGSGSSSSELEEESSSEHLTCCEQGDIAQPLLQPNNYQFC
Sequence of Insulin receptor (Homo sapiens) (P06213 28-758 limits assumed): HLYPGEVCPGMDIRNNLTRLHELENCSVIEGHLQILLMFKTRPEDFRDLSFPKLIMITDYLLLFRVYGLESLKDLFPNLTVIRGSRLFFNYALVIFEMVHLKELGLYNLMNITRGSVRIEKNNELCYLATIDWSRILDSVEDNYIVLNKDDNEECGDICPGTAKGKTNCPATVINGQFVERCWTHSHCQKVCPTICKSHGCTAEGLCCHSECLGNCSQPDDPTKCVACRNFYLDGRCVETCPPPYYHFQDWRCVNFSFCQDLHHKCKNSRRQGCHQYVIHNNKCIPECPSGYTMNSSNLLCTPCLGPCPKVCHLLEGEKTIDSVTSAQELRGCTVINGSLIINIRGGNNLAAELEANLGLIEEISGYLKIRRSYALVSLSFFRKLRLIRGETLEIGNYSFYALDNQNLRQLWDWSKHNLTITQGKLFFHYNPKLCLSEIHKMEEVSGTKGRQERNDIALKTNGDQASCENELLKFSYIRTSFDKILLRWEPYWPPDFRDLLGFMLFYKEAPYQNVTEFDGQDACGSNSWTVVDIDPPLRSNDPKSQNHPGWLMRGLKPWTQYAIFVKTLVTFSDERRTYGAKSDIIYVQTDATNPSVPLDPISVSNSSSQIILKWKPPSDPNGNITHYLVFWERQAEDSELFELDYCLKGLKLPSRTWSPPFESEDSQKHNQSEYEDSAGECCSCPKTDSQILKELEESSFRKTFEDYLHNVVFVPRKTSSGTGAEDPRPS
Sequence of Insulin receptor (Homo sapiens) (P06213 763-1382 limits assumed): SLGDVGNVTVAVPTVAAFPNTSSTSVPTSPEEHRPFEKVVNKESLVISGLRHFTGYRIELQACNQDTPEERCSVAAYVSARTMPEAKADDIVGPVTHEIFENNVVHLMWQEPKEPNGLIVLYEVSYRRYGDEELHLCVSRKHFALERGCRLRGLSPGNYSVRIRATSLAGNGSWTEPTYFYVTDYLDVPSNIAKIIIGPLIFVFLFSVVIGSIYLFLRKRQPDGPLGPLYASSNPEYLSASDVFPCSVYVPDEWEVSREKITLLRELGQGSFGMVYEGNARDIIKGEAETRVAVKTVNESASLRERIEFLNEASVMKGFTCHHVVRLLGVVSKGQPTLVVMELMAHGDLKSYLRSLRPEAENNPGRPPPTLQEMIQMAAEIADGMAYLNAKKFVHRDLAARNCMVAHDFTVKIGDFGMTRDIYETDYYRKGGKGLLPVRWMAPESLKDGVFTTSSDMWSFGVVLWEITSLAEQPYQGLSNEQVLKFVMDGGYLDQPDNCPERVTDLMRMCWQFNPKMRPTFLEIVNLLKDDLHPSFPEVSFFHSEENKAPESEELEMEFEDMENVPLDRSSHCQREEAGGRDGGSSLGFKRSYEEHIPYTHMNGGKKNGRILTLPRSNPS
Sequence of Serine/threonine-protein kinase PLK1 (Homo sapiens) (P53350 whole entry): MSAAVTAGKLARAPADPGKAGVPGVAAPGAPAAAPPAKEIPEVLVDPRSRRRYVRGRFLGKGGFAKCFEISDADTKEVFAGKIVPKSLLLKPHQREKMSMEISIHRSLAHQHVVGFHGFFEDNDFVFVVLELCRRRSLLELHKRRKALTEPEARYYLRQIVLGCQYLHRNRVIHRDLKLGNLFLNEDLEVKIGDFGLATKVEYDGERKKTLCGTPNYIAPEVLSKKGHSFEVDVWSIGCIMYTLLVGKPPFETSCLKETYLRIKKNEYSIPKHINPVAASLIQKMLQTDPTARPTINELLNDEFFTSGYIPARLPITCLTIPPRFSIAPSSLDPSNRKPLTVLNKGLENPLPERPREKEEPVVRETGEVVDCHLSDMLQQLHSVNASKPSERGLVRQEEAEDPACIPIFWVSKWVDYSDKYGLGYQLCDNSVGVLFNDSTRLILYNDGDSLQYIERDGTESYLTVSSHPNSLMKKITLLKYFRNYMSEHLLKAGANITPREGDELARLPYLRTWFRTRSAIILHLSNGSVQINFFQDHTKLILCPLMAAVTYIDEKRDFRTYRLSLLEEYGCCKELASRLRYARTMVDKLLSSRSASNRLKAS
Sequence of Insulin receptor-related protein (Homo sapiens) (P14616 27-742 limits assumed): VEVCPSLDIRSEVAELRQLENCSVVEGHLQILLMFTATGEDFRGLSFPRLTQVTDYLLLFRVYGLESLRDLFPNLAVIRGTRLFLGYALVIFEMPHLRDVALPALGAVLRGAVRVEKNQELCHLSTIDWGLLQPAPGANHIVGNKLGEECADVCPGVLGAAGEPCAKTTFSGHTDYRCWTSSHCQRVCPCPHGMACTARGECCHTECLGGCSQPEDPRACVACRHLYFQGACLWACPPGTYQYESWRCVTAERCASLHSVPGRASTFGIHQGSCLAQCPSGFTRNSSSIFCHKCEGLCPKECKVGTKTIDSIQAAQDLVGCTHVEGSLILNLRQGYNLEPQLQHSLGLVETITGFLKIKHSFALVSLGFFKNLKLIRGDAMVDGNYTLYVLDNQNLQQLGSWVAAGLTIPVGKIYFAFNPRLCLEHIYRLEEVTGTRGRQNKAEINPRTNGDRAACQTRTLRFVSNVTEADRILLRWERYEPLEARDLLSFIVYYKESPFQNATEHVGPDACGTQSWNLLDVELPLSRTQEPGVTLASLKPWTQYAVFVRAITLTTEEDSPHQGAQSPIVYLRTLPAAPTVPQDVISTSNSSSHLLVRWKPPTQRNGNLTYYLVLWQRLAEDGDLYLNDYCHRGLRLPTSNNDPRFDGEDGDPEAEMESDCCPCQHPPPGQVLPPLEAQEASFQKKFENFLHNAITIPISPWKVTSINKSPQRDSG
Sequence of Insulin receptor-related protein (Homo sapiens) (P14616 747-1297 limits assumed): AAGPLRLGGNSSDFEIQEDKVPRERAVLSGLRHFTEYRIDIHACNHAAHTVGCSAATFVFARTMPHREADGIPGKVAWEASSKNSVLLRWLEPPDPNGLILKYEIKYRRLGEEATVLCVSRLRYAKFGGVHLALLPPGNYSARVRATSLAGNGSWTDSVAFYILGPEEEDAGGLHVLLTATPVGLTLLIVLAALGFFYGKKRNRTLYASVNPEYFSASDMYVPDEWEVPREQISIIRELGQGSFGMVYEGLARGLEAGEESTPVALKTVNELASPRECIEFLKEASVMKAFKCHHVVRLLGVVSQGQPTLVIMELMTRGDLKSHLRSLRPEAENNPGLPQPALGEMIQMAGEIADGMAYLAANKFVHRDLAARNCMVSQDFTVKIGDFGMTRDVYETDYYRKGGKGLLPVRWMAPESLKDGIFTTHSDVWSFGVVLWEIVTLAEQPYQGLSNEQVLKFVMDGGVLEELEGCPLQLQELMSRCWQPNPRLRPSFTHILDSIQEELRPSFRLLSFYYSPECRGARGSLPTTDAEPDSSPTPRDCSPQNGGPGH
Sequence of Tyrosine-protein kinase HCK (Homo sapiens) (P08631 2-526 limits assumed): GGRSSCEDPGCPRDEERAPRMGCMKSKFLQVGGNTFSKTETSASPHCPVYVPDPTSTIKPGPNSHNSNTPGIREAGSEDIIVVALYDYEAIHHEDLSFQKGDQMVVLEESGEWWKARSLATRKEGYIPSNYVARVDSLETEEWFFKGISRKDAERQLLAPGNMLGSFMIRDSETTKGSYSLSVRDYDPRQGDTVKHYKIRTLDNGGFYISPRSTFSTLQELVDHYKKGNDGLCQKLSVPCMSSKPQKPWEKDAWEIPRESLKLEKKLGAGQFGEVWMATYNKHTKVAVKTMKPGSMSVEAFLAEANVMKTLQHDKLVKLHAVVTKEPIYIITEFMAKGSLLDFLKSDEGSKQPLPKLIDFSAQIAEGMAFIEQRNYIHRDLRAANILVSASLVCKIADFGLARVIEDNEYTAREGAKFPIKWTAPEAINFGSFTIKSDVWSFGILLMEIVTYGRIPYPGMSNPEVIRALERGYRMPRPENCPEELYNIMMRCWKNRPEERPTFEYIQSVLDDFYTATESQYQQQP

As a reminder, the inhibition is the relative decrease from the control value, in per cent. For `Fc1ccc(-c2ncn(C3CCNCC3)c2-c2ccnc(Oc3ccc4c(c3)OCO4)n2)cc1`, the inhibition in experiment [1] was 7.95%; in experiment [2], 4.77%; in experiment [3], 3.7%; in experiment [4] it was 7.25%; in experiment [5], -0.75%; in [6], 3.31%. Besides, the inhibition in experiment [7] was determined as 5.76%; in [8], 2.5%; in experiment [9], 12.1%; in experiment [10] it was 1.06%; in [11], 3.17%; in experiment [12], 6.2%. Moreover, the inhibition in experiment [13] was found to be 10.9%; in experiment [14], 0.4%; in [15], 2.16%; in [16], 2.85%; in experiment [17] it was 3.42%; in [18], 3.09%. Also, the inhibition in experiment [19] turned out to be 3.51%; in experiment [20] it was 1.6%.
As to `Fc1ccc(-c2ncn(CCCN3CCOCC3)c2-c2ccncc2)cc1`, the inhibition in experiment [1] was 3.15%; in [2] it was -0.58%; in experiment [3], -0.73%; in experiment [4] it was 5.04%; in [5] it was 0.03%; in experiment [6], 0.07%. Besides, the inhibition is 0.05% in experiment [7]; 0.18% in experiment [8]; 1.37% in [9]; -0.55% in experiment [10]; -2.27% in experiment [11]; -1.42% in experiment [12]. Besides, the inhibition was 2.38% in [13]; 2.24% in experiment [14]; -1.55% in [15]; -0.34% in experiment [16]; 0.12% in experiment [17]; -0.04% in experiment [18]. Besides, the inhibition in experiment [19] is 0.12%; in experiment [20] it was 0.83%.
`O=C(Nc1ccc(Oc2ccc3[nH]c(NC(=O)c4ccccc4)nc3c2)cc1)Nc1cc(C(F)(F)F)ccc1F`: the inhibition in experiment [1] was determined as 10.3%; in experiment [2], 2.66%; in experiment [3], 1.84%; in experiment [4], 5.51%; in experiment [5], 14%; in experiment [6], 14.1%. In addition, the inhibition in experiment [7] stood at 36.2%; in experiment [8], 4.75%; in [9], 48.1%; in experiment [10] it was 3.06%; in experiment [11], 21.5%; in [12] it was 7.45%. The inhibition turned out to be 21.8% in experiment [13]; 10.6% in experiment [14]; 7.91% in [15]; 2% in experiment [16]; 2.26% in experiment [17]; 2.66% in experiment [18]. Besides, the figures for the inhibition in experiment [19] and in [20] were 3.55% and 1.11%, respectively.
With `Cc1ccc(C(=O)NC(C)C)cc1-c1ccc(C(=O)NCC2CC2)cc1`, the inhibition in [1] was 4.93%; in [2] it was -2.88%; in experiment [3] it was 0.01%; in experiment [4], -5.71%; in experiment [5], 5.33%; in experiment [6] it was 1.2%. The inhibition in experiment [7] is 2.58%; in experiment [8], -3.16%; in experiment [9], 0.94%; in [10], -0.23%; in experiment [11], 0.91%; in experiment [12] it was -3.59%. Moreover, the inhibition was -1.19% in [13]; -3.27% in experiment [14]; -3.34% in experiment [15]; -1.9% in [16]; -4.51% in experiment [17]; -4.15% in [18]. Further, the values for the inhibition in [19] and in experiment [20] were -4.41% and -1.4%, respectively.
